# For part of these data: Results with a measured potency or affinity are listed apart.
# What was measured:
# Design in all cases: scale not given: direction of the effect not stated beside the values
# [1] = biological target: Protein translocase subunit SecA (Escherichia coli (strain K12)) (UniProt P10408); test: Assay to Identify E. coli SecA ATPase Inhibitors; type: functional; conditions: 30 µM
# [2] = biological target: T1, Ubiquitin-activating enzyme e1, putative (Leishmania donovani (strain BPK282A1)) (UniProt E9BSI1); test: Leishmania donovani Ubiquitin Activating Enzyme (LdE1); type: functional; conditions: 30 µM
# T1 sequence (whole entry): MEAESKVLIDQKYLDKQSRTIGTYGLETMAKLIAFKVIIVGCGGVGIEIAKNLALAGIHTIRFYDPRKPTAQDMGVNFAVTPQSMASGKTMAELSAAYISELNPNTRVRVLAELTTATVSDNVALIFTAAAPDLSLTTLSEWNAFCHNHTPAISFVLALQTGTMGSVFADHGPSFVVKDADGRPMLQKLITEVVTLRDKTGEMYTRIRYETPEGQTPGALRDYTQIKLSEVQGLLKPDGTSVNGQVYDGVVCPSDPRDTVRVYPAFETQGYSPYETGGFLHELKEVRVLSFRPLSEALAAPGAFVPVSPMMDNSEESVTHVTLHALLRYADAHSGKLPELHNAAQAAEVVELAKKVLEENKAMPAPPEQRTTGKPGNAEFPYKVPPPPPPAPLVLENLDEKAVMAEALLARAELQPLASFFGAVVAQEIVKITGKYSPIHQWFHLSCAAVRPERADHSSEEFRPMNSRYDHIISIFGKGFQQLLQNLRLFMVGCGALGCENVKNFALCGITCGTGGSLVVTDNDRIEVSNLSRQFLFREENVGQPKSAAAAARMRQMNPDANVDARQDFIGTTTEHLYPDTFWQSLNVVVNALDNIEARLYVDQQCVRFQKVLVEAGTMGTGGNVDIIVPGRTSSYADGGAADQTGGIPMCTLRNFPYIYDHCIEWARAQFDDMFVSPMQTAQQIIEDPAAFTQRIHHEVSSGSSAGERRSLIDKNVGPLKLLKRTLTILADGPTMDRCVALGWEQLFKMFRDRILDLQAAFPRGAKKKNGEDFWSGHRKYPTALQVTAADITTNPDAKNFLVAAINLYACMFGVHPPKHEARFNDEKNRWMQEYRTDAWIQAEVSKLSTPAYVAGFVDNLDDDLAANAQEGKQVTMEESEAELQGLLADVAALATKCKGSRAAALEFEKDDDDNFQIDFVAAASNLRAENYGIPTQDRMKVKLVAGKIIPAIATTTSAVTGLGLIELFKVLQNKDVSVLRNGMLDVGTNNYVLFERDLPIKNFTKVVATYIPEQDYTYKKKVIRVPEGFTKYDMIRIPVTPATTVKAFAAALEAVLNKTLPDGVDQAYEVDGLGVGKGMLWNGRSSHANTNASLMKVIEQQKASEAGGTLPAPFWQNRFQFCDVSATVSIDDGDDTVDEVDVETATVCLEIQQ
# [3] = biological target: AMP-activated protein kinase, AMPK (Homo sapiens) (UniProt P54646+O43741+P54619+Q9UGJ0+Q9Y478+Q13131+Q9UGI9); test: AMP-dependent Kinase enzyme assay. An in vitro enzyme assay that detects ADP turnover that is directly proportional to AMPK activity. This uses naive AMPK that is activated during the assay with MK-8722; type: functional; conditions: 30 µM
# [4] = biological target: Sialic acid-binding Ig-like lectin 9 (Homo sapiens) (UniProt Q9Y336); test: Hs-Siglec9 ALPHAscreen SOP 20170721; conditions: 10 µM
# Trypanosoma cruzi = test: Trypanosoma cruzi phosphomannomutase and mannose-1-phosphate guanylyltransferase assay; type: functional; conditions: 10 µM
# [5] = biological target: T2, Arginase-2, mitochondrial (Homo sapiens) (UniProt P78540); test: in vitro enzyme assay to detect the production of urea directly proportional to the activity of Arginase II; type: functional; conditions: 33.3 µM; further: in the data most compounds retested in dose-response had high values
# T2 sequence (whole entry): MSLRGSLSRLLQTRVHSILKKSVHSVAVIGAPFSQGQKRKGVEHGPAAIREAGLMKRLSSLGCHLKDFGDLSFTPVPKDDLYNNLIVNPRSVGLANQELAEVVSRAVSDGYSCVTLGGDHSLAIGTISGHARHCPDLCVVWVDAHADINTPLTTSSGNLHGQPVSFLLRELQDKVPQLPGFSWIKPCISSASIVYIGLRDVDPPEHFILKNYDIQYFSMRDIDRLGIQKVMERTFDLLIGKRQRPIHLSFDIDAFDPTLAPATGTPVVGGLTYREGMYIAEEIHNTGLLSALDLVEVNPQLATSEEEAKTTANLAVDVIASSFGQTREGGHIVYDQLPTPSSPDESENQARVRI
# [6] = biological target: T3, Proteasome subunit beta (Trypanosoma cruzi) (UniProt O96673); test: Trypanosoma cruzi proteasome chymotrypsin-like activity (TcProtChymo) assay.; further: in the data most compounds retested in dose-response had high values; type: functional; conditions: 9.37 µM
# T3 sequence (whole entry): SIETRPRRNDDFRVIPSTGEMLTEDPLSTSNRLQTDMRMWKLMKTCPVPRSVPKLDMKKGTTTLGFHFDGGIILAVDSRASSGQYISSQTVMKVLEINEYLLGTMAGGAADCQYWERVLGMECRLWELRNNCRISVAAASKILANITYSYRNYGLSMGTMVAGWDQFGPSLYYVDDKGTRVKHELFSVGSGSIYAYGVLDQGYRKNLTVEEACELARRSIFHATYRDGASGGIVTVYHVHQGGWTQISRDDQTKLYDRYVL
# Homo sapiens = species on record: Homo sapiens; test: To identify inhibition of the IFN signalling (Jak-Stat) pathway via expression of an eGFP reporter gene under the control of an IFN-stimulated response element (ISRE) containing MxA promoter.; type: functional; conditions: 30 µM
# [7] = biological target: T4, Tyrosyl-tRNA synthetase, putative (Trypanosoma cruzi (strain CL Brener)) (UniProt Q4DSP6); test: Trypanosoma cruzi tyrosyl tRNA synthetase (TcYRS) _High Tyrosine SOP; type: functional; conditions: 30 µM; further: in the data most compounds retested in dose-response had high values
# T4 sequence (whole entry): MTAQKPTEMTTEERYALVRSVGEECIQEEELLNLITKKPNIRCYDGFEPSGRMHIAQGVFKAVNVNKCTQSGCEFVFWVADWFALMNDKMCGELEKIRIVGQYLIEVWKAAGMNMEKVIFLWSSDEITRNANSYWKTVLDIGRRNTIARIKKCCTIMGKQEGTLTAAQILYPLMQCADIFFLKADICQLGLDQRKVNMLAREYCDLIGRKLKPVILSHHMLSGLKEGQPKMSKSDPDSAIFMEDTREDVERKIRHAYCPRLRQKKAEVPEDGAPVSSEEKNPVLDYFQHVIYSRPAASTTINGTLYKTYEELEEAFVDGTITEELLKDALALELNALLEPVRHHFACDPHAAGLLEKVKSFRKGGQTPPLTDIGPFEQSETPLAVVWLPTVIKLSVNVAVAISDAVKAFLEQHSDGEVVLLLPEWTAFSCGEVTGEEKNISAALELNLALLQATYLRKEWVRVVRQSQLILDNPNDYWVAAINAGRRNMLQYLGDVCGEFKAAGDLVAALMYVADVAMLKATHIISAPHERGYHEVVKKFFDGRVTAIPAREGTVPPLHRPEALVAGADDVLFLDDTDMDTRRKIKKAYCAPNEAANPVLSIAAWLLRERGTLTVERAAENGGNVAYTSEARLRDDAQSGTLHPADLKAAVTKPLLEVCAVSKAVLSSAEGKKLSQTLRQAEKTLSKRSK
# [8] = biological target: T4, Tyrosyl-tRNA synthetase, putative (Trypanosoma cruzi (strain CL Brener)); test: Trypanosoma cruzi tyrosyl tRNA synthetase (TcYRS) SOP; type: functional; conditions: 30 µM
# [9] = biological target: Chromo domain-containing protein 1 (Saccharomyces cerevisiae (strain ATCC 204508 / S288c) (Baker's yeast)) (UniProt P32657); test: ScCHD-1 Enzyme Inhibition Assay; type: functional; conditions: 30 µM; further: in the data most compounds retested in dose-response had high values
# Sequence of Chromo domain-containing protein 1 (Saccharomyces cerevisiae (strain ATCC 204508 / S288c) (Baker's yeast)) (P32657 whole entry, the tested form may be a part): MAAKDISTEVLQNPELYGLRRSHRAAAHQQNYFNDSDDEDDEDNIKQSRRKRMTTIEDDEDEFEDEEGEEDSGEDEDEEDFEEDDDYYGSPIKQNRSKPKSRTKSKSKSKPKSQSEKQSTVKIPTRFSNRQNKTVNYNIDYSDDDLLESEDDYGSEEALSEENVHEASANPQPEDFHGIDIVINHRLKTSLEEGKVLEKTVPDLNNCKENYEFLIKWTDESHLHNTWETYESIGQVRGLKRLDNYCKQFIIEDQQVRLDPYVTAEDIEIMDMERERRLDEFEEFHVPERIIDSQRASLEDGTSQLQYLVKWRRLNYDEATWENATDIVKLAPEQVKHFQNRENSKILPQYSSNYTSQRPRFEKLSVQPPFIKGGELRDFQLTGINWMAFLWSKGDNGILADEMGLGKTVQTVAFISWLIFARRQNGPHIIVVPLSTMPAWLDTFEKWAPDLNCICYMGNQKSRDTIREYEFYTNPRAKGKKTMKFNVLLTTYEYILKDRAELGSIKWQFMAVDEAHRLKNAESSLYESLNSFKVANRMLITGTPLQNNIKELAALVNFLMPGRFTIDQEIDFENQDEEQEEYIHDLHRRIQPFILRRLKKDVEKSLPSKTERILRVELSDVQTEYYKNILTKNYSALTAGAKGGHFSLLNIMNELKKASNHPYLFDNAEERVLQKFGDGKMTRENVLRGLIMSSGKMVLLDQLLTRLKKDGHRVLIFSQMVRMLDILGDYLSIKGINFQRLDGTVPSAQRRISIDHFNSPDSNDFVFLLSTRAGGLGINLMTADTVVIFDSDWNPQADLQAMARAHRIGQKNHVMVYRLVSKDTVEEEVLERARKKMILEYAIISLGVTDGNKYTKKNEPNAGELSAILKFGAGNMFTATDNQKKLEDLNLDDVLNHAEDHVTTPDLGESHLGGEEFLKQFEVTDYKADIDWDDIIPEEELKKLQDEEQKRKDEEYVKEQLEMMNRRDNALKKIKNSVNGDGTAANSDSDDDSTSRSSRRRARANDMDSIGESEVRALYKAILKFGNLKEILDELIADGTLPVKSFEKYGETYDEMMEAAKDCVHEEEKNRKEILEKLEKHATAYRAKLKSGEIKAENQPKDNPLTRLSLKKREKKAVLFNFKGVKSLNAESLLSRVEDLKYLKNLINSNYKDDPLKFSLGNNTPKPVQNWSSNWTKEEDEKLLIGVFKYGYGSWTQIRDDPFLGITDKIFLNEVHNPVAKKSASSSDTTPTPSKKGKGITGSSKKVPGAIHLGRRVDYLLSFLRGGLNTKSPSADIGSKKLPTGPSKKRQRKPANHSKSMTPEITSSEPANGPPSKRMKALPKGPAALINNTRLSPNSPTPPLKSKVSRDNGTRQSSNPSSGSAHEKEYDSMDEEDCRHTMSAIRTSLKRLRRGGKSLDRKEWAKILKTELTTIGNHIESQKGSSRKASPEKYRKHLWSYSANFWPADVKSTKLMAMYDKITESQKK
# Sequence of Protein translocase subunit SecA (Escherichia coli (strain K12)) (P10408 whole entry): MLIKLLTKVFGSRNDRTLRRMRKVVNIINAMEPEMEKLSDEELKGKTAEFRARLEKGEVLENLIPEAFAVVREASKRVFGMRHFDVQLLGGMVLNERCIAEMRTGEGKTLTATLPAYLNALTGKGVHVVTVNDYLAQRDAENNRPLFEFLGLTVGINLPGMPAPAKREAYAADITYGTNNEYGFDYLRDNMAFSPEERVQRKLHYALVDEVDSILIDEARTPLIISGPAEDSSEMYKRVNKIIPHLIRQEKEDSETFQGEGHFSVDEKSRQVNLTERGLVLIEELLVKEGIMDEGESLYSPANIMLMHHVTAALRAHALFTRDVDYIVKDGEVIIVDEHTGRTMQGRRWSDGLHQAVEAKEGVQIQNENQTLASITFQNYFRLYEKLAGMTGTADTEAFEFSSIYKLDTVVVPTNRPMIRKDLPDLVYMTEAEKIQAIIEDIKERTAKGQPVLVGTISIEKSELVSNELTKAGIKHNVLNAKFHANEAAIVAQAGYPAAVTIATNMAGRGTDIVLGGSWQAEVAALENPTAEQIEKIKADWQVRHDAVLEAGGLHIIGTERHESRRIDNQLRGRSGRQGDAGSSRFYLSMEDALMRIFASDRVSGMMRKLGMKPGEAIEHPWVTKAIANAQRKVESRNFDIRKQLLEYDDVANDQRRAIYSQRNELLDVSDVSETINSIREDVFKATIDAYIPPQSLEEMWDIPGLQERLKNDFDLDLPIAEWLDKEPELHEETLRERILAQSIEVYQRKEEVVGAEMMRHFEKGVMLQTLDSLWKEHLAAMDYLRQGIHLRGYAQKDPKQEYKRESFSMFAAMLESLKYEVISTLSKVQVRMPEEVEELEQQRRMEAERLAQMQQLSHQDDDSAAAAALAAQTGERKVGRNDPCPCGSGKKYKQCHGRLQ
# Sequence of Sialic acid-binding Ig-like lectin 9 (Homo sapiens) (Q9Y336 whole entry): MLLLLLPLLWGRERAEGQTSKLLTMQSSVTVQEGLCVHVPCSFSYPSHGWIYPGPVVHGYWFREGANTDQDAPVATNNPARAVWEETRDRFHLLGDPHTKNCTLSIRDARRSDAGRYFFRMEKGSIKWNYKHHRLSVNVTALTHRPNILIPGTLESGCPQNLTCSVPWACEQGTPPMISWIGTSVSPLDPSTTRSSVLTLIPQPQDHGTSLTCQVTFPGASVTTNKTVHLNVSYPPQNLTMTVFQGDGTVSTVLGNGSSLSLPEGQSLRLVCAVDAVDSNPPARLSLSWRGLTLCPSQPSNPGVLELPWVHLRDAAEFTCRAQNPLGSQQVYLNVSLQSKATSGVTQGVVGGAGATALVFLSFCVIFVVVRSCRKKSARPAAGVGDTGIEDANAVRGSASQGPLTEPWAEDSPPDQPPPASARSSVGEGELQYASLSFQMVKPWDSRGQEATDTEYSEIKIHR
SMILES,Percent Effect [1] [%],Percent Effect [2] [%],Percent Effect [3] [%],Percent Effect [4] [%],Percent Effect (Trypanosoma cruzi) [%],Percent Effect [5] [%],Percent Effect [6] [%],Percent Effect (Homo sapiens) [%],Percent Effect [7] [%],Percent Effect [8] [%],Percent Effect [9] [%]
CCOCC(=O)NC1(c2cccc(Br)c2)CC1,-8.13,0,0.838,9.79,-3.67,-2.38,7.76,13.1,-1.59,-2.44,-3.38
COc1ccc2cc(C(=O)N3CCCCC3Cn3cccn3)[nH]c2c1 (stereo unspecified),-8.67,0,2.23,5.53,-0.562,2.13,1.86,2.73,0,2.44,-1.29
O=C(NCC1CCOC1)c1cc(-c2cccc(Cl)c2)on1 (stereo unspecified),-3.92,18.2,1.45,3.45,0,4.27,16.7,14.6,5.83,14.6,-5.69
Cc1nc(C)n(CC2CCCN2CCCOc2ccc(F)cc2)n1 (stereo unspecified),-4.9,-15.2,-12.2,-1.58,7.84,0,8.93,7.36,8.37,13.9,-6.25
O=C1CC(c2cccs2)c2cnn(C3CCCC3)c2N1 (stereo unspecified),-5.95,-5.33,6.01,-6.09,-6.13,-4.69,6.97,10.9,-2.73,-6.17,1.62
Cc1ncsc1CN1CC[C@H]2OCC[C@@]2(C(=O)NC(C)C)C1,-3.99,0,6.03,-6.45,-3.25,0.645,0.87,30.1,-1.06,-8.97,0.0917
CNC(=O)CSc1cnn(CC(=O)Nc2cccc(Cl)c2C)c(=O)c1Cl,-2.17,5.48,-0.626,4.21,-4.31,2.73,17.6,9.06,4.3,12.5,1.71
CN(C)C(=O)Cc1ccc(NC(=O)NC2CCCCC2)cc1,-1.35,-5.41,-1.19,3.35,6.56,-2.86,16,11,1.59,7.32,-0.0586
COCC(=O)N1CC[C@@H]2O[C@@H](COCc3csc(C)n3)CC[C@@H]21,-2.35,13.5,4.29,-14.3,-2.25,7.96,26.9,-1.3,8.65,12.8,-4.47
Cc1cc(=O)n(CC(=O)NCC2CCCO2)c(-c2cccc(Cl)c2)n1 (stereo unspecified),-4.72,18.2,-2.1,12.6,6.59,11,9.15,-10.7,5.38,16.1,-4.38
Cn1c(CN2CCN(CC3CC3)CC2)nnc1C1CCC1,-8.27,0,-14,5.49,-0.392,-1.36,4.44,-5.43,-2.15,0,-2.31
COc1ccc(CNC2CCN(CCc3ccncc3)CC2)cc1O,-6.94,16.2,-9.03,9.91,5.27,26.7,10.6,-0.697,-6.93,8.54,-9.05
Cc1nn(C)c(N(C)C)c1CNC1CCOc2c(F)cccc21 (stereo unspecified),-6.1,5.26,-2.48,4.77,-6.01,0.766,8.02,9.98,6.37,4.88,2.09
CS(=O)(=O)N1CCC(C(=O)NCCNc2ncccn2)CC1,-3.08,10.8,2.54,-1.9,8.45,-7.21,14.2,14.8,6.93,15.8,-3.22
CSCCC1c2nc[nH]c2CCN1Cc1cc(Cl)ccc1O (stereo unspecified),-4.06,-2.67,-4.48,3.19,2.63,0.521,18.3,35.7,12.6,23.5,-0.295
COc1ccc(C(=O)N(C)Cc2nnc3ccccn23)c(OC)c1,-4.19,-5.2,1.07,4.72,2.06,-1.47,12.5,-2.12,2.86,14.1,-15.8
O=C1COc2cc(C(=O)NS(=O)(=O)c3ccccc3F)ccc2N1,-1.86,2.63,3.61,-9.82,-3.46,-3.6,5.16,-3.9,-4.43,-11.1,2.83
CCc1ncncc1C(=O)N1CCN(Cc2c(C)noc2C)CC1,-5.8,13.2,-4.4,4.23,2.89,0.36,3.98,-0.539,7.39,16.1,-0.381
CCOCCOC(C)C(=O)NCc1cn2cc(Br)ccc2n1 (stereo unspecified),-0.315,0,8.27,0.478,1.27,1.18,9.68,-18,5.32,10.4,-1.5
COc1ccc(CN2CCC(O)CC2)c(OC)c1,-2.06,0,-1.5,2.82,1.93,-1.91,4.83,13.4,2.65,9.76,-0.716
CC(C)N(C)C(=O)C1=NOC2(CCN(C(=O)c3ccc(Cl)cc3)C2)C1 (stereo unspecified),-0.137,5.48,1.89,5.19,-7.54,-1.6,17.6,27.1,8.33,8.64,-3.93
